# Assay results as given in PubChem BioAssay AID743398 (Broad Institute, 2014).
# About 3,600 (1.2%) of roughly 300,000 compounds were called active. The list comes from a sample in which actives are over-represented; it also holds similar structures and randomly drawn compounds. Unmarked numbers belong to inactive results. Cut-off read from the data, not from the text of the source: active = activation above about 30% (passing the limit was not always enough); inconclusive = no clear call, values can overlap the other calls.
# Assay: activation of beta-catenin signaling reporter – cell-based, plate reader, single point, primary screen (AID 743398);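 note: 0% = neutral control wells and 100% = positive control wells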
# Settings: Wnt/beta-catenin reporter cell assay, activator, at 9.35 µM, stronger effect = higher value
row,SMILES,activation
1,CCOC(=O)N1CCN(C(=O)C[C@@H]2C[C@@]3(C(=O)OC)CC(C)(C)CC=C3N(Cc3ccco3)C2=O)CC1,0.171%
2,N/C(=N\OC(=O)Cc1ccc([N+](=O)[O-])cc1)c1ccccn1,1.55%
3,Cn1c(Cn2nnc3ccccc32)nnc1SCC(=O)c1ccccc1F,85.8% (active)
4,Cc1nn(-c2ccc([N+](=O)[O-])cc2)c(N)c1-c1ccccc1,37.5% (active)
5,COc1ccc(-c2ccccc2C2Cc3nnccc3CN2C(=O)Nc2ccccc2)cc1 (configuration not stated),-2.13%
6,Cn1cccc1C(=O)OCC(=O)c1ccc(Br)s1,47.9% (active)
7,CCC(=O)N1Cc2cc(C(=O)NCc3cccc(F)c3)nc(-c3cccc(C4=CCCC4)c3)c2[C@H]1CCO,-0.49%
8,COc1ccc(C2OC(CCc3ccccc3)Cc3[nH]c(=S)[nH]c(=O)c32)cc1 (configuration not stated),-4.52%
9,Cc1ccc2nc(-c3ccc(CN4CCC(n5cc(-c6ccccc6)[nH]c5=O)CC4)cc3)c(-c3ccccc3)nc2c1,-0.633%
10,CCc1cc(-c2nnn(CCC3COCCO3)c2CC)ccc1-c1cn(Cc2ccc3ccccc3c2)nn1 (configuration not stated),-3.93%
11,CC1(C)OC(=O)C2=C(C[C@@H](C3CCCC3)O[C@@H]2c2ccc(Cl)cc2)O1,-1.11%
12,Cc1ccc(C(=O)Nc2nc3ccc(Cl)cc3s2)o1,36.2% (active)
13,CC(C)c1cc(C(=O)N(C)C2CCCN(Cc3ccccc3F)C2)n(C)n1 (configuration not stated),-4.84%
14,CCOC(=O)[C@]12CCCC=C1N(CCC1=CCCCC1)C(=O)[C@H](CC(=O)NCCCOC)C2,-3.04%
15,Cc1c(C(=O)NCC2CCCO2)sc2nc(-c3ccccc3)cn12 (configuration not stated),8.78%
16,O=C(COC(=O)c1ccccc1)c1ccc2c(c1)OCCO2,-3.49%
17,COc1cccc(CNC(=O)[C@H]2CCCN2C(=O)[C@H]2CCCN2C(=O)c2ccc(F)cc2)c1,-3.18%
18,CCc1ccccc1NC(=O)CN1CCN(C(=O)c2cc(C3CC3)nn2-c2ccccc2)CC1,-4.73%
19,CC(C)c1cccc(-c2csc(C(O)c3ccccc3)n2)c1 (configuration not stated),1.98%
20,CCOC(=O)[C@]12CCCC=C1N(CCC1=CCCCC1)C(=O)[C@H](CC(=O)N1CCSCC1)C2,-2.19%
21,COC(=O)c1c(-c2ccc(OC)cc2)c2c(c3c4ccccc4n(S(=O)(=O)c4ccc(C)cc4)c13)C(=O)N(C)C2,-6.59%
22,CCc1nc2ccc(C(=O)NC3CCN(Cc4ccccc4)CC3)cn2c1N(CC)CCOC,-0.563%

row,SMILES,activation
1,C[C@@H]1CN([C@@H](C)CO)C(=O)CCCn2nncc2CO[C@@H]1CN(C)S(=O)(=O)c1ccc(-c2ccccc2)cc1,-3.45%
2,COc1ccc(Cc2nc3ccc(C(=O)NCC4CCOCC4)cc3o2)cc1OC,7.09%
3,O=C(CSC(=S)N1CCOCC1)c1ccccc1,9.4%
4,CN(Cc1ccccc1)S(=O)(=O)c1nnc(NC(=O)c2ccccc2F)s1,-0.354%
5,Nc1ccc(N=Nc2ccccc2Cl)c(N)n1,37.3% (active)
6,Cc1ccc(NC(=O)c2c(NC(=O)CCC(=O)O)sc3c2CCCCC3)cc1,29.5%
7,CN1CCN(c2ccc3c(c2)OC[C@H](Cc2ccccc2)NS3(=O)=O)CC1,-3.42%
8,O=C(NN=Cc1ccc(N2CCOCC2)cc1)c1cc2ccccc2cc1O,-3.76%
9,O=C1CC(c2ccccc2)=NN1c1ccc([N+](=O)[O-])cc1,5.66%
10,Cc1nc(NC(=O)C(C)(C)C)sc1[N+](=O)[O-],-2.63%
11,CSCCC(c1nnnn1Cc1ccccc1)N1CCN(C/C=C/c2ccccc2)CC1 (configuration not stated),-2.2%
12,Cc1ccccc1N(C(=O)CNC(=O)c1cccs1)C(C(=O)NC1CCCC1)c1ccncc1 (configuration not stated),-0.349%
13,Cn1c(-c2ccc(C(=O)c3ccccc3)s2)nc2ccccc21,44.9% (active)
14,Cc1cc(C)cc(NC(=O)N(C)Cc2ccccc2)c1,46% (active)
15,Cc1nc2c(OCc3ccc(Cl)cc3Cl)cccn2c1N(C)CC1CC1,-3.96%
16,O=C(NCCCn1ccnc1)c1ccccc1F,-0.169%
17,CC(C)(C)C1CCC(=O)N2CCC[C@]2(c2ccccc2)C1 (some centres not stated),-2.76%
18,COc1cccc(-c2cc(NC(C)=O)c3ncc(-c4cccc(C(C)=O)c4)n3c2)c1,-1.27%
19,O=[N+]([O-])c1ccc(CN2CC(N3CCC(c4ccccc4)CC3)CS2(=O)=O)cc1 (configuration not stated),-1.72%
20,O=C1/C(=C/c2cccs2)CCc2ccccc21,24.6%
21,O=c1cc(Cn2nnc(-c3ccc(Cl)cc3)n2)nc2sccn12,3.21%
22,C=CC1=CCN(S(=O)(=O)C(C)(C)C)[C@@H]1CCO,-5.37%

row,SMILES,activation
1,COC(=O)[C@]12C[C@H](CC(=O)NCCc3ccccc3OC)C(=O)N(Cc3ccccc3)C1=C[C@H](C(C)C)O[C@@H]2C1CC1,-2.31%
2,Cc1ccc(-c2nc(-c3ccncc3)no2)c(C)c1,0.571%
3,Cc1cc(C(=O)COc2ccc(Br)cc2F)c(C)n1C1CC1,35.3% (active)
4,COc1cccc(-c2nc3cc(C)ccc3o2)c1,40.6% (active)
5,COc1ccc(/C=N/Nc2ccccc2C(=O)O)cc1,42.5% (active)
6,COC(=O)Cc1nnn2c1[C@H](C)[C@@H](OC)c1cc(Br)ccc1-2,2.78%
7,O=C(Cn1c(=S)nc2ccccn21)N1CCc2ccccc2C1,17.7%
8,O=C(CSc1ccc([N+](=O)[O-])cn1)Nc1ccc(N2CCOCC2)c(Cl)c1,-0.66%
9,O=C(CN1CCN(c2ccc(Cl)cc2)CC1)c1ccccc1,0.814%
10,CCCCNC(=O)C[C@@H]1C[C@@]2(C(=O)OCC)CCC=C2N(Cc2cccc3ccccc23)C1=O,-1.83%
11,COCc1cc(N2CCN(C(=O)OC(C)(C)C)C[C@@H]2C)ccc1N1CCN(Cc2ccccc2)[C@H](C)C1,-6.08%
12,COc1cccc(OCC(=O)Nc2ccccc2C(N)=O)c1,39.1% (active)
13,OC(c1ccc(Cl)cc1)c1ncc(-c2ccc(Cl)cc2)[nH]1 (configuration not stated),0.492%
14,COc1ccc(N2C(=O)c3ccccc3NC2c2ccc(OC)c(CN3CCOCC3)c2)cc1 (configuration not stated),7.45%
15,COC(=O)[C@]12C[C@H](CC(=O)NCc3ccc(OC)c(OC)c3)C(=O)N(Cc3ccccc3)C1=C[C@H](C(C)C)O[C@@H]2C1CC1,-0.346%
16,Cn1c(=O)c2cc(NC(=O)NCCc3cccs3)ccc2n1Cc1cccc(C(F)(F)F)c1,-1.78%
17,COc1cc(OC)cc(-c2cc3ccc(F)cc3cn2)c1,42.1% (active)
18,CCCCCCCCN1C(=O)[C@@H](CC(=O)N2CCN(C(=O)OCC)CC2)C[C@@]2(C(=O)OC)C1=C[C@H](C1CCCC1)O[C@@H]2C,-4.17%
19,COc1ccc(CC(N)c2csc(NC(=O)Nc3ccc(C(C)C)cc3)n2)cc1 (configuration not stated),0.986%
20,CCOC(=O)[C@]12CCCC=C1N(CCC1=CCCCC1)C(=O)[C@H](CC(=O)NCCCCc1ccccc1)C2,-3.03%
21,O=C1NC[C@H](Cc2ccc(O)cc2)N(C[C@@H]2CCCN2C[C@H](Cc2ccccc2)N2C[C@H](Cc3ccccc3)N(CC3CCCCC3)C(=O)C2=O)C1=O,-2.18%
22,COc1ccc(OCC(=O)Nc2nnc(-c3ccco3)s2)cc1,-4.19%

row,SMILES,activation
1,COc1ccc(C2=NN(C(=O)c3cccnc3)C(c3ccccc3)C2)cc1 (configuration not stated),1.72%
2,CCOC(=O)C1=C(CC)Nc2ccccc2N=C1N,38.3% (active)
3,CCCCn1nnnc1C(c1ccccc1)N1CCN(c2ccccc2OC)CC1 (configuration not stated),1.03%
4,C=CCN=C1NC(c2ccccc2)C(C(=O)OC)=C(C)N1Cc1ccc(C(F)(F)F)cc1 (configuration not stated),-8.4%
5,O=C(Nc1ccccc1)c1ccc2c(c1)OCCCO2,19.2%
6,OCCC#Cc1ccc(N2C(c3ccsc3)=Cc3ccc(F)cc3C2c2c[nH]c3ccccc23)cc1 (configuration not stated),-4.42%
7,Brc1ccc2nc(N3CCCC3)sc2c1,43.7% (active)
8,COc1ccccc1-c1cc(C(=O)N2CCCCC2)no1,0.293%
9,CCCn1c(N)c(C(=O)CSc2nnc(-c3cccnc3)n2-c2ccc(C)cc2C)c(=O)[nH]c1=O,-2.6%
10,Cn1c(=NC(=O)c2ccco2)sc2cccc(F)c21,61.6% (active)
11,COC(=O)c1sc(-c2ccc(C(C)(C)C)cc2)cc1NC(=O)/C=C/C(=O)O,34.5% (active)
12,Nc1ncnc2c1ncn2C1OC(CO)CC1O (configuration not stated),0.661%
13,COC(=O)c1cc2c(c3c4cc(F)ccc4n(S(=O)(=O)c4ccccc4)c13)C(=O)N(Cc1ccccc1OC)C2,-6.32%
14,COc1ccc(CNC(=O)c2ccc(-c3cccnc3)c3ccoc23)cc1OC,-3.07%
15,O=Cc1ccc(Oc2cccc(C(F)(F)F)c2)nc1,0.99%
16,O=C(CN1CCN(S(=O)(=O)/C=C/c2ccccc2)CC1)Nc1ccc(N2CCOCC2)cc1,-0.917%
17,COc1ccc(-c2cc(C(=O)NCCCn3ccnc3)no2)cc1,6.05%
18,O=C(c1ccc(N2CCCC2=O)cc1)N1CCN(c2ccc(C(F)(F)F)cc2[N+](=O)[O-])CC1,-1.11%
19,CN(C(=O)COC(=O)c1cc(=O)[nH]c2ccccc12)C1CCCCC1,60.6% (active)
20,COC(=O)[C@]1(Cc2ccccc2)NC=C(C(=O)c2ccccc2)[C@@H]1c1cccc(OC)c1,2.93%
21,CCc1ccccc1NC(=O)CSc1nnc([C@@H](NC(=O)OC(C)(C)C)C(C)CC)o1 (some centres not stated),31.4% (active)
